# High-throughput results: PubChem BioAssay, National Center for Advancing Translational Sciences (NCATS)
# p53null 32C tox: selectivity test: cytotoxicity in p53 null cells, permissive temperature; H1299-neo p53 null cells, ATP luminescence, 24 h, 32C; Potency, µM (doses to about 46.1 µM), inactives show at the top dose activity change, negative = cytotoxicity, most hits filed as cytotoxic; hit rate 0.62% among 55,000; AID 903;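 also: potency is read from the fitted curve at half-maximal effect; 0% = DMSO only and -100% = full killing by 100 µM tamoxifen; nearly all actives have a fitted effect of over 55% in size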
#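 Overnight 37C seeding (600 cells/well) of H1299-neo preceded a 24 hr, 32C exposure to compounds up to 46 uM. ATP levels, read by luminescence after 20 min at RT, indicated surviving cells.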
# p53null 39C kill: selectivity test: cytotoxicity in p53 null cells, nonpermissive temperature; H1299 p53-null (neo) cells, 39C, ATPlite viability, 24 h; AID 904; Potency, µM (top dose mostly 46.1 µM), inactives show top-dose activity, negative = cell killing, actives largely listed as cytotoxic; hit rate 0.97% among 55,000;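 also: potency is read from the fitted curve at half-maximal effect; 0% = DMSO only and -100% = full killing by 100 µM tamoxifen; nearly all actives have a fitted effect of over 50% in size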
#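 ATP-luminescence viability readout (ATPlite, 20 min RT) after 24 hr compound treatment at 39C of H1299-neo or H1299-p53A138V cells; titration up to 46 uM; normalized to DMSO and 100 uM tamoxifen; Hill-fit AC50.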
# PMP22 txn: PMP22 gene transcription modulation | hit rate 2% among 43,000 | S16 Pmp22-F2sN Schwann cells, FLuc/NLuc coincidence luminescence, 24 h | AID 1508649 | Potency, µM (titrated, usually from 57.5 µM), without a hit: top-dose activity change, negative = inhibition, most hits filed as inhibitors; active = clear falling dose curves in both reporters; inconclusive = both reporters move, but less clearly or upward; inactive = either reporter flat; the % is the NLuc reporter signal; also: potency is read from the fitted curve at half-maximal effect; % is scaled to controls: 0 for no effect and ±100 for the full control effect
#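 S16 Schwann cells carrying FLuc/NLuc coincidence reporter in the Pmp22 3' UTR treated with compound 24 h at 37C; FLuc then NLuc luminescence read sequentially by dual-luciferase reagents.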
# pS6 MEF inh: mTORC1 pathway inhibition measured by phospho-rpS6; Tsc2-/- p53-/- MEF, phospho-rpS6 immunofluorescence/PI, 24 h; Potency, µM (top dose mostly 38.3 µM), without a hit: at the top dose activity change, negative = inhibition, most hits filed as inhibitors; hit rate 0.78% among 44,000;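 also: potency is read from the fitted curve at half-maximal effect; plate controls were DMSO for no effect and rapamycin for full effect; nearly all actives have a fitted effect of over 50% in size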
#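 Immunofluorescence of rpS6 phosphorylation in Tsc2-/-, p53-/- MEFs after 24 h compound exposure, normalized to propidium iodide signal. Activity is expressed as % positive cells, thresholded with 7.5 nM rapamycin.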
# S16 viability: toxic to S16 Pmp22-F2sN Schwann cells | S16 Pmp22-F2sN Schwann cells viability, CellTiter-Glo, 24 h | Potency, µM (series often up to 57.5 µM), for the others: at the top dose activity change, negative = cytotoxicity, most hits filed as cytotoxic | hit rate 0.48% among 43,000; also: potency is read from the fitted curve at half-maximal effect; % is scaled to controls: 0 for no effect and ±100 for the full control effect; nearly all actives have a fitted effect of over 65% in size
#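 Used to flag compounds lowering reporter output through toxicity, this quantitative HTS measures ATP-based CellTiter-Glo luminescence in S16 Pmp22-F2sN Schwann cells after 24 h compound exposure at 37C.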
# NLuc saturating: inhibits NanoLuc at saturating substrate, PMP22 counter-screen | Potency, µM (doses to about 57.5 µM), inactives show at the highest dose activity change, negative = inhibition, usual class: inhibitors | shares compounds with PMP22 txn | Secreted NLuc enzyme (filtered S16 cell medium), Nano-Glo luminescence | hit rate 4% among 690 | AID 1508638; also: potency is read from the fitted curve at half-maximal effect; % is scaled to controls: 0 for no effect and ±100 for the full control effect
# NLuc Km ctr: counter-screen for PMP22 expression modulators: NanoLuc inhibition at Km | shares compounds with PMP22 txn | secreted NLuc enzyme, coelenterazine luminescence, Km conditions | Potency, µM (titrated, usually from 57.5 µM), for inactives: at the top dose activity change, negative = inhibition, actives largely listed as inhibitors | hit rate 5% among 690 | AID 1508639; also: potency is read from the fitted curve at half-maximal effect; % is scaled to controls: 0 for no effect and ±100 for the full control effect
# FLuc ctr PMP22: firefly luciferase enzyme inhibition artifact for PMP22 screen. shares compounds with PMP22 txn. purified P. pyralis FLuc, luminescence, 10 min. Potency, µM (highest dose often 57.5 µM), without a hit: at the highest dose activity, negative = inhibition, actives largely listed as inhibitors. 690 tested, under 10 active. AID 1508640; also: % of control where 0% means no effect
# Target sequence (P08659 whole entry, looked up): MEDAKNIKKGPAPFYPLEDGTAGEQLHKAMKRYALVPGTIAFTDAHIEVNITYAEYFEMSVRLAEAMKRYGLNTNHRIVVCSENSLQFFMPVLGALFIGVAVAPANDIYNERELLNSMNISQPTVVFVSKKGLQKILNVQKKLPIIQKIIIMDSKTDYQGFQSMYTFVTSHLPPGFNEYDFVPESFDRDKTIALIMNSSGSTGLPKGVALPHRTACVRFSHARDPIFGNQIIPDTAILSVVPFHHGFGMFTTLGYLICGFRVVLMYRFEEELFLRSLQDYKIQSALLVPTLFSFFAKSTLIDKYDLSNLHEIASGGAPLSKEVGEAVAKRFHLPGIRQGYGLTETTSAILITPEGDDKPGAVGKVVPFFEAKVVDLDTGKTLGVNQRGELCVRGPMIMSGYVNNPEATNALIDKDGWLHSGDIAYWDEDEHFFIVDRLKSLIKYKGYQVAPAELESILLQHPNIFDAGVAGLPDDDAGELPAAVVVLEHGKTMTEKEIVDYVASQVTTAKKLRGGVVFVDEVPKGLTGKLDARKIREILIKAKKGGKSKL
# S16 viab conf: S16 Schwann cell cytotoxicity, confirmatory | shares compounds with PMP22 txn | S16 Schwann cells viability, CellTiter-Glo ATP luminescence, 24 h | Potency, µM (titrated, usually from 57.5 µM), for the others: top-dose activity change, negative = viability loss, usual class: cytotoxic | hit rate 7% among 690; also: potency is read from the fitted curve at half-maximal effect; % is scaled to controls: 0 for no effect and ±100 for the full control effect
# PMP22 txn conf: PMP22 transcription modulation, confirmatory | hit rate 22% among 690 | Potency, µM (highest dose often 57.5 µM), for inactives: top-dose activity change, negative = inhibition, hits mostly inhibitors | shares compounds with PMP22 txn | S16 Schwann cells Pmp22-F2sN, dual luciferase, 24 h; active = clear falling dose curves in both reporters; inconclusive = both reporters move, but less clearly or upward; inactive = either reporter flat; the % is the FLuc reporter signal; also: potency is read from the fitted curve at half-maximal effect
# PMP22 HiBiT cnf: confirmation of modulators of rat PMP22 protein expression. shares compounds with PMP22 txn. S16 Schwann cells Pmp22-HiBiT, luminescence, 48 h. Potency, µM (titrated, usually from 27.9 µM), inactives show top-dose activity change, negative = inhibition, hits mostly inhibitors. 95 tested, under 10 active
# Target sequence (P25094 whole entry, looked up): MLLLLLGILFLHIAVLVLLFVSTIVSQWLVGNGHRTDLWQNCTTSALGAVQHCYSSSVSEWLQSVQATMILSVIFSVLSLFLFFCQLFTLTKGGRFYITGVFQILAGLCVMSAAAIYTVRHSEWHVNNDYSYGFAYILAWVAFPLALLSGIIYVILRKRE
# Active calls of the source: *; u = inconclusive; x = no result given. Sampled rows, rich in hits. Any-hit rate of the full collection: about 3.2%. Unless noted, calls follow the shape of the dose curve; as a rule, active = well fitted curve in the direction sought with a large enough effect; inconclusive = small, poorly fitted or top-dose-only effect, or another doubt; inactive = no such curve, though single readings can be large; an effect the other way counts as inactive or inconclusive.
SMILES,p53null 32C tox,p53null 39C kill,PMP22 txn,pS6 MEF inh,S16 viability,NLuc saturating,NLuc Km ctr,FLuc ctr PMP22,S16 viab conf,PMP22 txn conf,others
CCC(C)NC(=O)C1CCN(C(=O)c2cc3sccc3n2Cc2ccc(Cl)cc2)CC1 (stereo not given),20%,23%,8.9µM*,0%,u,u,u,11%,u,14µM*,PMP22 HiBiT cnf=1.6µM*
Cc1cccc(-c2nc(Cn3c(SCc4cc(C)ccc4C)nc4ccncc43)c(C)o2)c1,-2%,-14%,u,-1%,-1%,x,x,x,x,x,
CCOc1ccc(NC(=O)NC(C)c2c(-n3cccc3)sc3c2CCN(CC)C3)cc1 (stereo not given),1%,-5%,15µM*,-9%,-19%,u,-20%,4%,-20%,-28%,
COc1ccc(N2CCN(S(=O)(=O)CCNC(=O)Cc3ccc(-c4ccccc4)cc3)CC2)cc1,-2%,-1%,10µM*,-6%,11%,-9%,2%,-18%,-18%,-12%,
Cc1cccc(N(C)S(=O)(=O)c2ccc(-c3cc(C)no3)s2)c1,15%,u,7.6µM*,-19%,-17%,u,u,-12%,-14%,u,
Cc1c(NS(C)(=O)=O)cccc1-c1nc2ccccc2s1,u,u,u,-6%,-23%,x,x,x,x,x,
COc1cccc(NC(=O)/C(C#N)=C/c2ccc(-c3ccc(C)cc3)o2)c1,7%,-3%,-23%,-15%,2%,x,x,x,x,x,
COc1ccc(Cn2c(SCC(N)=O)nc3c(sc4ccccc43)c2=O)cc1,-15%,0%,12µM*,-6%,u,-6%,-2%,10%,27µM*,u,
Cc1cccc(N2CCN(C(=O)C3CCN(S(=O)(=O)c4ccc5c(c4)oc(=O)n5C)CC3)CC2)c1C,5%,4%,20µM*,0%,-15%,-5%,3%,2%,-15%,-28%,
CCc1ccc(CNC(=O)c2nn(-c3ccc(C)cc3)c(=O)c3c2c2ccccc2n3C)cc1,4%,-9%,2.8µM*,-1%,0%,-5%,2%,1%,u,u,
Cc1ccccc1-c1nc2ccccc2[nH]1,-15%,-1%,x,x,x,x,x,x,x,x,
CCNc1nc(NC(C)(C)C)nc(Oc2ccc(=O)n(-c3ccccc3)n2)n1,0%,-6%,u,-9%,-1%,-9%,-3%,-7%,-13%,-33%,
CC(C)Sc1nnc(Cn2c(=O)sc3ccccc32)n1-c1ccccc1,-12%,9%,x,x,x,x,x,x,x,x,
COc1ccc(NC(=O)c2ccc3c(=O)n4nc(Nc5ccccc5C)sc4nc3c2)cc1Cl,-12%,u,11µM*,1%,-5%,-10%,u,-2%,24µM*,15µM*,
O=C(Cn1nnc(-c2ccc(C(F)(F)F)cc2)n1)NCCc1ccccc1,16%,-2%,-17%,0%,4%,x,x,x,x,x,
Cc1cc(N2CCN(c3cccc(C(F)(F)F)c3)CC2)n2nc(-c3ccccc3C)nc2n1,-6%,-14%,16µM*,-5%,2%,u,-19%,-10%,-6%,u,
O=C(Nc1ccc(NC(=O)c2cc3ccccc3o2)cc1)c1ccccc1,10%,10%,0%,6%,8%,x,x,x,x,x,
COC(=O)c1ccc(NC(=O)CSc2nc(=O)n(Cc3ccco3)c3c2CCC3)cc1,8%,16%,8.3µM*,-8%,-11%,u,u,-14%,-1%,-44%,
Cc1ccc2c(c1)NC(=O)c1cccnc1O2,-2%,-10%,-9%,-2%,1%,x,x,x,x,x,
Cc1ccc(C)c(NC(=O)C(C)N(c2ccccc2)S(C)(=O)=O)c1 (stereo not given),5%,13%,-10%,3%,15%,x,x,x,x,x,
CCN(Cc1ccccc1)C(=O)c1nn(-c2ccc(OC)cc2)c(=O)c2c1c1ccccc1n2C,30%,4%,19µM*,1%,u,-18%,-4%,3%,21%,-42%,
O=C(CCCn1c(=O)[nH]c2ccsc2c1=O)N1CCN(c2ccc(Cl)cc2)CC1,9%,-3%,u,2%,-22%,x,x,x,x,x,
Cc1cc(NC(=O)C2CCN(S(=O)(=O)c3ccc4[nH]c(=O)oc4c3)CC2)ccc1Br,33%,9%,u,0%,-1%,x,x,x,x,x,
Cc1ccc(Cn2c(C(=O)O)c(CNC3CCCCC3)c3ccc(C)cc32)cc1,-3%,7%,15%,6%,10%,x,x,x,x,x,
CC1CCN(S(=O)(=O)c2ccc3c(c2)CCN3C(=O)Nc2ccc(Br)cc2)CC1,1%,-7%,u,-1%,2%,x,x,x,x,x,
CC(=O)Nc1ccc(S(=O)(=O)Nc2ccc3c(c2)n(C)c(=O)n3C)c(C)c1,-4%,u,-20%,6%,-10%,x,x,x,x,x,
COc1ccc(Br)cc1CNC(=O)C1COc2ccccc2C1 (stereo not given),7%,-11%,-12%,-5%,8%,x,x,x,x,x,
